The text below walks through data of PubChem BioAssay (EPA / NIEHS).

“And” between values parts separate entries of the source, which are not always exact repeats. Equal values may be shown once. Results filed as inconclusive are left out. The source made the active and inactive calls. Rule for the calls, unless noted: active = hit-call score of the fitted dose curve at least 0.9, where 1 is the maximum; inconclusive = response in the unintended direction; inactive = score below 0.9.

Experiment [1] deals with Voltage-dependent N-type calcium channel subunit alpha-1B (Rattus norvegicus) (UniProt Q02294). The experiment is described as follows: NVS_IC_rCaChN: NovaScreen (NVS) Ion Channel Assay for rat Calcium Channel, Type N (CaChN) (AID 2283317).
In experiment [2] the target is Glutamate receptor ionotropic, kainate 1 (Rattus norvegicus) (UniProt P22756). The experiment is described as follows: NVS_IC_rKAR: NovaScreen (NVS) Ion Channel Assay for rat Kainic Acid Receptors (KAR) (AID 2283334; active = hit-call score of the fitted dose curve at least 0.9, where 1 is the maximum; inactive = score below 0.9). An outline of the steps: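 Rat forebrain membrane preparation incubated 1 h with radioligand and test chemical; bound signal read by filtration and scintillation. Single-concentration screen at 25 uM, then concentration series to 50 uM maximum.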

Experiment [3] addresses Sodium channel protein type 1 subunit alpha (Rattus norvegicus) (UniProt P04774). Kind of experiment: NVS_IC_rNaCh_site2: NovaScreen (NVS) Ion Channel Assay for rat Sodium Channel, Site 2 (NaCh) (AID 2283322).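 Note: hit means loss of radioligand binding signal relative to DMSO so AC50 marks displacement.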 In outline:
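Initial duplicate single-point testing at 25 uM, followed by concentration-response runs for actives. Binding of radioligand to rat forebrain membranes quantified after 1 h via filter-based radiodetection.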

For experiment [4], the target named is Voltage-gated inwardly rectifying potassium channel KCNH2 (Homo sapiens) (UniProt Q12809). Kind of experiment: NVS_IC_hKhERGCh: NovaScreen (NVS) Ion Channel Assay for human Potassium Channel ERG (KhERGCh) (AID 2283333). An outline of the steps: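 Membranes from CHO cells expressing human ERG; displacement of radioligand measured by filtration and scintillation after 0.75 h. Single-concentration duplicate screen at 25 uM, then concentration-response for actives; DMSO baseline.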
Voltage-gated inwardly rectifying potassium channel KCNH2 (Homo sapiens), sequence (Q12809 whole entry, looked up): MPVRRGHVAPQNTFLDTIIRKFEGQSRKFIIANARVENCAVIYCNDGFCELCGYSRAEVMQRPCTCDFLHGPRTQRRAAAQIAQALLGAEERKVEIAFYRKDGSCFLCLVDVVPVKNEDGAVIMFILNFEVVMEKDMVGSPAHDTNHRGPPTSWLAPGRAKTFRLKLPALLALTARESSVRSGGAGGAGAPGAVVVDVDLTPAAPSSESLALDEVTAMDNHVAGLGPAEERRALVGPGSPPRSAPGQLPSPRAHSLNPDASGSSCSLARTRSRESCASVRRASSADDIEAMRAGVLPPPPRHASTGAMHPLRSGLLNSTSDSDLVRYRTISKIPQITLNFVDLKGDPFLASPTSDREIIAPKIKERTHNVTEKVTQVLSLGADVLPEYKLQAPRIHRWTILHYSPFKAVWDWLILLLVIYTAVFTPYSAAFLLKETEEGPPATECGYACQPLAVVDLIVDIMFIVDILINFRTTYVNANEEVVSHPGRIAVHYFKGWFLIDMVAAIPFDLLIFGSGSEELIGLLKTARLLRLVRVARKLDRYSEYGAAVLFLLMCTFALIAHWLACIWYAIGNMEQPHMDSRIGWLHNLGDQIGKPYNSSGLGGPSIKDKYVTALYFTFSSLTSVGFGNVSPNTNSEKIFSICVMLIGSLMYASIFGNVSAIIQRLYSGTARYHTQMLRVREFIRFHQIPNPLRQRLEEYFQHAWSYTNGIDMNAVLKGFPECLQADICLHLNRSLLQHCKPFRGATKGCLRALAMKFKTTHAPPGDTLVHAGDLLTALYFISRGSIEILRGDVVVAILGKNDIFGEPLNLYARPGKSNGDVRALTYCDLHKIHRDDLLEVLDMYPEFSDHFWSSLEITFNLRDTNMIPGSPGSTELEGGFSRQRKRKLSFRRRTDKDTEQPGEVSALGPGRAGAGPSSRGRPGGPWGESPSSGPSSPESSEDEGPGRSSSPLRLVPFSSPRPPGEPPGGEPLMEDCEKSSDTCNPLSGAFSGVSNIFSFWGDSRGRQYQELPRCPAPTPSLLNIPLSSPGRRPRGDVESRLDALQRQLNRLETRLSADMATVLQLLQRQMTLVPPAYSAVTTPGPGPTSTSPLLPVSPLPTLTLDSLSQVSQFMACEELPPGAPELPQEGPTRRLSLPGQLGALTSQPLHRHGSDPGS

In experiment [5] the target is rat Peripheral-type Benzodiazepine Receptor (PBR), Tspo (gene 24230) (UniProt P16257). Kind of experiment: NVS_MP_rPBR: NovaScreen (NVS) Membrane Protein Assay for rat Peripheral-type Benzodiazepine Receptor (PBR) (AID 2283335). An outline of the steps: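 Single-concentration duplicate screening at 25 uM preceded concentration-series retesting of actives. Binding of a specific radioligand to rat kidney membrane PBR was read by filtration radiodetection after 1 h, with plate-wise positive and negative controls.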
rat Peripheral-type Benzodiazepine Receptor (PBR), Tspo (gene 24230), sequence (P16257 whole entry, looked up): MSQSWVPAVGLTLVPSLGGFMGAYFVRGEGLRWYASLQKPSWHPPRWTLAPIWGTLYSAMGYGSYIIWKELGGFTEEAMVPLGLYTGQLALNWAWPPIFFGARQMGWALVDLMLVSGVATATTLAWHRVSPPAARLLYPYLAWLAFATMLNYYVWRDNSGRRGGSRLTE

Experiment [6] is described as follows: NVS_IC_rCaBTZCHL: NovaScreen (NVS) Ion Channel Assay for Calcium Channel, Type L, Benzothiazepine Site (CaBTZCHL) (AID 2283337). In outline:
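Benzothiazepine-site binding was assessed in a tissue-derived, cell-free rat cortical membrane system. After 1.5 h exposure, radioactivity retained on filters was quantified by scintillation; positive and negative controls accompanied every plate.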

The subject of experiment [7] is NCBI gene 24521. Kind of experiment: NVS_IC_rKATPCh: NovaScreen (NVS) Ion Channel Assay for rat Potassium Channel, ATP-Sensitive (KATPCh) (AID 2283319). In outline:
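Primary duplicate screen at 25 uM, then singleton concentration series to 50 uM maximum, in a rat cortex membrane radioligand displacement assay. Binding measured by filtration and scintillation 2 h post-dose; DMSO baseline.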

Experiment [8] addresses bovine Gamma-Aminobutyric Acid Type A Receptor BDZ, alpha 1 site (GABARa1), GABRA1 (gene 780973) (UniProt P08219). The experiment is described as follows: NVS_LGIC_bGABARa1: NovaScreen (NVS) Ligand-Gated Ion Channel Assay for bovine Gamma-Aminobutyric Acid Type A Receptor BDZ, alpha 1 site (GABARa1) (AID 2283321). In outline:
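Bovine cortex membrane preparation, benzodiazepine site on GABA-A alpha1; specific radioligand displacement read after 0.75 h by filtration and scintillation. Screen at 25 uM, then singleton titrations up to 50 uM; DMSO baseline.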

The target of experiment [9] is rat Opioid Receptor, Non-selective Binding, Oprm1 (gene 25601) (UniProt P33535). The experiment is described as follows: NVS_GPCR_rOpiate_NonSelective: NovaScreen (NVS) G Protein-Coupled Receptor Assay for rat Opioid Receptor, Non-selective Binding (AID 2283318). In outline: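 Filter-based radioligand displacement using rat forebrain membrane preparations, measured 1.5 h post-dosing. Single-concentration duplicate screen at 25 uM, follow-up in concentration series; activity taken as signal loss relative to DMSO.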
rat Opioid Receptor, Non-selective Binding, Oprm1 (gene 25601), sequence (P33535 whole entry, looked up): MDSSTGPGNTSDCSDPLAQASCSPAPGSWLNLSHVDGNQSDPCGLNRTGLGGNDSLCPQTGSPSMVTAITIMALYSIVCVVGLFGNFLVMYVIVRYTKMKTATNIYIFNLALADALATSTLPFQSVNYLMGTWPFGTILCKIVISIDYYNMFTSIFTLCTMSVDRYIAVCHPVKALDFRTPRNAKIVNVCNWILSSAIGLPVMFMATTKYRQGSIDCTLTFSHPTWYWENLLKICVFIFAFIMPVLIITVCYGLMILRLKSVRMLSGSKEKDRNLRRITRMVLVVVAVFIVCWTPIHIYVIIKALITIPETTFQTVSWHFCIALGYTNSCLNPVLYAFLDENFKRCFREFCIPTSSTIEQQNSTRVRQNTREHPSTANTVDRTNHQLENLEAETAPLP

The nature of experiment [10]: NVS_IC_rCaDHPRCh_L: NovaScreen (NVS) Ion Channel Assay for rat Calcium Channel, Type L, Dihydropyridine Site (CaDHPRCh_L) (AID 2283320). In outline:
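Rat cortex membrane preparation; dihydropyridine-site radioligand displacement read 1 h post-dose by filtration and scintillation. Primary single-point screen 25 uM in duplicate, then concentration series to 50 uM maximum; DMSO as negative control.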

The target in experiment [11] is bovine Gamma-Aminobutyric Acid Type A Receptor BDZ, alpha 5 site (GABARa5), GABRA5 (gene 523515) (UniProt Q08E50). Kind of experiment: NVS_LGIC_bGABARa5: NovaScreen (NVS) Ligand-Gated Ion Channel Assay for bovine Gamma-Aminobutyric Acid Type A Receptor BDZ, alpha 5 site (GABARa5) (AID 2283323). In outline: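 Tested first in duplicate at a single 25 uM, with hits re-run in concentration series to a 50 uM maximum. Bovine hippocampal membranes; specific radioligand displacement measured by filter scintillation counting 1 hr post-dose.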

Experiment [12] addresses rat Thyrotropin Releasing Hormone Receptor (TRH), Trhr (gene 25570) (UniProt Q01717). The experiment is described as follows: NVS_GPCR_rTRH: NovaScreen (NVS) G Protein-Coupled Receptor Assay for rat Thyrotropin Releasing Hormone Receptor (TRH) (AID 2283329).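 Note: hit means lower bound tracer signal versus DMSO baseline.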 An outline of the steps: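 Rat forebrain membranes; radioligand displacement at TRH receptor by filter-based scintillation counting, read 4 h after dosing. Duplicate single-point screen at 25 uM, actives rerun in concentration series; loss of signal relative to DMSO.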

For experiment [13], the target named is human Androgen Receptor (AR), AR (gene 367) (UniProt P10275). The experiment is described as follows: NVS_NR_hAR: NovaScreen (NVS) Nuclear Receptor Binding Assay for human Androgen Receptor (AR) (AID 2283332). In outline: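 Radioligand competitive binding, scintillation read-out, in cell-free extract from LnCAP, measured 20 h after dosing. Screened first in duplicate at 25 uM, then concentration series for actives; activity fitted against DMSO.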
human Androgen Receptor (AR), AR (gene 367), sequence (P10275 whole entry, looked up): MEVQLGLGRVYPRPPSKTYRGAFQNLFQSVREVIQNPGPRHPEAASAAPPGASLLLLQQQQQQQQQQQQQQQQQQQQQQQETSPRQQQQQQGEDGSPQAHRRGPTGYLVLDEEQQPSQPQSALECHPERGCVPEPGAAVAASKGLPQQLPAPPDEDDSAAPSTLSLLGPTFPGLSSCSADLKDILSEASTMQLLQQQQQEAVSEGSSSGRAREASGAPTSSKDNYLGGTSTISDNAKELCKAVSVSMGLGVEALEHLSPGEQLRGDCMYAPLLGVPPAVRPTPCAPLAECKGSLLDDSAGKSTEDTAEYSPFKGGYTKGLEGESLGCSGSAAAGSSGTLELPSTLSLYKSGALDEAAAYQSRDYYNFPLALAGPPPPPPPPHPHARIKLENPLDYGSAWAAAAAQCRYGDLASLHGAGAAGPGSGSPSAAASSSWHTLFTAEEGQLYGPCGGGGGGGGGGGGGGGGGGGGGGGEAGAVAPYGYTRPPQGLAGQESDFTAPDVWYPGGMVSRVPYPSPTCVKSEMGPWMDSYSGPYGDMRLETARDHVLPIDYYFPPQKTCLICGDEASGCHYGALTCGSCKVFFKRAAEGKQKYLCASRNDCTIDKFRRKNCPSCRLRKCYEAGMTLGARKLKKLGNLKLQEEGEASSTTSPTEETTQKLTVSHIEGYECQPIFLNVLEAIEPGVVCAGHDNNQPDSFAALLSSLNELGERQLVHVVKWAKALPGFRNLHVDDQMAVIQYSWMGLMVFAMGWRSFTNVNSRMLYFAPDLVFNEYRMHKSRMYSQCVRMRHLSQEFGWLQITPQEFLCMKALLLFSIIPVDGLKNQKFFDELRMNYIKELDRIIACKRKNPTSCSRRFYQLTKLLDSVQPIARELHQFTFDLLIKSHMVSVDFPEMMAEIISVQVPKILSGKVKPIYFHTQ

The target in experiment [14] is Small conductance calcium-activated potassium channel protein 1 (Rattus norvegicus) (UniProt P70606). Kind of experiment: NVS_IC_rKCaCh: NovaScreen (NVS) Ion Channel Assay for rat Potassium Channel, Ca2+ Act., VI (KCaCh) (AID 2283336). In outline:
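Filter-based scintillation counting of radioligand bound to rat forebrain membrane preparations, measured 1 h after compound addition. Primary screen used 25 uM in duplicate, with concentration-response follow-up; signal decrease relative to DMSO marks activity.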

In experiment [15] the target is human Serotonin, 5-Hydroxytryptamine Receptor 3 (5HT3), HTR3A (gene 3359) (UniProt P46098). The experiment is described as follows: NVS_LGIC_h5HT3: NovaScreen (NVS) Ligand-Gated Ion Channel Assay for human Serotonin, 5-Hydroxytryptamine Receptor 3 (5HT3) (AID 2283325). An outline of the steps: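 Initially tested at 25 uM in duplicate, then up to 50 uM in concentration-response for actives, compounds competed with a radioligand for HEK293-derived human 5-HT3 receptor. Bound counts were measured by filtration and scintillation at 1 h; loss of signal versus DMSO.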

For experiment [16], the target named is rat Glutamate, AMPA Site (AMPA), Gria1 (gene 50592) (UniProt P19490). The experiment is described as follows: NVS_LGIC_rAMPA: NovaScreen (NVS) Ligand-Gated Ion Channel Assay for rat Glutamate, AMPA Site (AMPA) (AID 2283324). In outline: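 Screening at 25 uM in duplicate preceded concentration series reaching 50 uM for qualifying compounds. Radioligand displacement on rat forebrain membranes, 1 h, filter-based scintillation readout; reduced binding relative to DMSO.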
rat Glutamate, AMPA Site (AMPA), Gria1 (gene 50592), sequence (P19490 whole entry, looked up): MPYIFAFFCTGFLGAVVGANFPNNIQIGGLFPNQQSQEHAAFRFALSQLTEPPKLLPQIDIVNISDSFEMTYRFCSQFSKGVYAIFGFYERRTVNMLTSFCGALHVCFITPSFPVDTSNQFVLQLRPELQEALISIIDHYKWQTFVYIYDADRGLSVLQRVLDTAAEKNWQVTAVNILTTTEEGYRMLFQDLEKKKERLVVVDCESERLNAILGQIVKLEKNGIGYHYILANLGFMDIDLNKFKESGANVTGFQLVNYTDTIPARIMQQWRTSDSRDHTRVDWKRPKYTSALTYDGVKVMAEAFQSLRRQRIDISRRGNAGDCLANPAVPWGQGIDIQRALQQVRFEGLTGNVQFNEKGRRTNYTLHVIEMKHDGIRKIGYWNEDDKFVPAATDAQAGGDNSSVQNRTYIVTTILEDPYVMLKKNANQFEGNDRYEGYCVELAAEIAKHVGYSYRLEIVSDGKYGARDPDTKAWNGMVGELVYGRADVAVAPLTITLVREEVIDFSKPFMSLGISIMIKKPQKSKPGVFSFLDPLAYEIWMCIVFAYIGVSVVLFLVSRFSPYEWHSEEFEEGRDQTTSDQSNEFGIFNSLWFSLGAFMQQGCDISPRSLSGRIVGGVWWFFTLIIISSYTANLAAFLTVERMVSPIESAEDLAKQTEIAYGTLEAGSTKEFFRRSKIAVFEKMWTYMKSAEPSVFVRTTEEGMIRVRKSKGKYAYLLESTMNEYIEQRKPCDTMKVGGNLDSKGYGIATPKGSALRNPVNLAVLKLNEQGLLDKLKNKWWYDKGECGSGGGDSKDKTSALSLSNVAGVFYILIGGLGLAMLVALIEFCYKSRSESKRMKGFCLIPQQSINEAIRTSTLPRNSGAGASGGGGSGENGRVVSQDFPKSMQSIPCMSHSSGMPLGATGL

For experiment [17], the target named is rat Gamma-Aminobutyric Acid Type A Receptor, Non-Selective (GABAR-NonSelective), Gabra1 (gene 29705) (UniProt P62813). The experiment is described as follows: NVS_LGIC_rGABAR_NonSelective: NovaScreen (NVS) Ligand-Gated Ion Channel Assay for rat Gamma-Aminobutyric Acid Type A Receptor, Non-Selective (GABAR-NonSelective) (AID 2283326). In outline:
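Compounds were first screened in duplicate at 25 uM, with actives run as singleton concentration series (max 50 uM). Binding of a radioligand to rat whole-brain GABA-A preparation was measured by filtration and scintillation counting after 1 h, DMSO baseline.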

Experiment [18] has as its target rat Oxytocin Receptor (OXT), Oxtr (gene 25342) (UniProt P70536). The experiment is described as follows: NVS_GPCR_rOXT: NovaScreen (NVS) G Protein-Coupled Receptor Assay for rat Oxytocin Receptor (OXT) (AID 2283330). In outline: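 Binding to rat uterine membrane receptor was followed by scintillation counting of filter-trapped radioligand after 1 h. A 25 uM duplicate single-point screen preceded concentration series with a top of 50 uM. Signal loss was analysed relative to DMSO.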

Experiment [19] addresses human Peripheral-type Benzodiazepine Receptor (PBR), TSPO (gene 706) (UniProt P30536). Kind of experiment: NVS_MP_hPBR: NovaScreen (NVS) Membrane Protein Assay for human Peripheral-type Benzodiazepine Receptor (PBR) (AID 2283331).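 Note: hits reduce radioligand binding relative to DMSO baseline.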 In outline:
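Cell-free binding to human colonic membrane preparations measured by filter-based scintillation counting after 1 h. Compounds first run at 25 uM in duplicate, then concentration series for actives; signal loss against DMSO baseline.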

Small conductance calcium-activated potassium channel protein 1 (Rattus norvegicus), sequence (P70606 whole entry, looked up): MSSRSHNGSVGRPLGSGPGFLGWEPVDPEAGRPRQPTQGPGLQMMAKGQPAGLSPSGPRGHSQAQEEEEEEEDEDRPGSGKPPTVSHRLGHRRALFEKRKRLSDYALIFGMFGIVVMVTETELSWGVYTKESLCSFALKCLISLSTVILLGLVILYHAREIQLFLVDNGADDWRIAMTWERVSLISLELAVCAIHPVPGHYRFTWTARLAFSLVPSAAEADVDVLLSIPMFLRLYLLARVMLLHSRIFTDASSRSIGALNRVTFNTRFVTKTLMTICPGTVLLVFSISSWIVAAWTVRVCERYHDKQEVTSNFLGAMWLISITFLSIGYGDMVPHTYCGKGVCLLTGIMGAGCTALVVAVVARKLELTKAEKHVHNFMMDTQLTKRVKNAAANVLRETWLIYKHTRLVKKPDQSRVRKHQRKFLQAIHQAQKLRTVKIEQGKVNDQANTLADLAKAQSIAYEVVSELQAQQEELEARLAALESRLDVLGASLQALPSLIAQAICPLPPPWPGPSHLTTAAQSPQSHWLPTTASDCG
bovine Gamma-Aminobutyric Acid Type A Receptor BDZ, alpha 1 site (GABARa1), GABRA1 (gene 780973), sequence (P08219 whole entry, looked up): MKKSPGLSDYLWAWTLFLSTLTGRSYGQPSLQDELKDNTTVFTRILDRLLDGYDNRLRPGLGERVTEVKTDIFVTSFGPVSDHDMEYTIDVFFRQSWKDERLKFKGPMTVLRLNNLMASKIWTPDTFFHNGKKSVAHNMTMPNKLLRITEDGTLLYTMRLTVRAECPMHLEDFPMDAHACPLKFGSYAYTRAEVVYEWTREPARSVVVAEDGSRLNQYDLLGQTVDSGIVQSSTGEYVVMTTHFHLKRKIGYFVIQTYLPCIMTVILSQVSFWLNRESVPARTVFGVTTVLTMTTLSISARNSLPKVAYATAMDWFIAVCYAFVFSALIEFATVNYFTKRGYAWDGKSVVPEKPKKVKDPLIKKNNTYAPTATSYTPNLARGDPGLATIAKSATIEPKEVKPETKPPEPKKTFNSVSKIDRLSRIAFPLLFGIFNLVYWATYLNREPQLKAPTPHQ
rat Gamma-Aminobutyric Acid Type A Receptor, Non-Selective (GABAR-NonSelective), Gabra1 (gene 29705), sequence (P62813 whole entry, looked up): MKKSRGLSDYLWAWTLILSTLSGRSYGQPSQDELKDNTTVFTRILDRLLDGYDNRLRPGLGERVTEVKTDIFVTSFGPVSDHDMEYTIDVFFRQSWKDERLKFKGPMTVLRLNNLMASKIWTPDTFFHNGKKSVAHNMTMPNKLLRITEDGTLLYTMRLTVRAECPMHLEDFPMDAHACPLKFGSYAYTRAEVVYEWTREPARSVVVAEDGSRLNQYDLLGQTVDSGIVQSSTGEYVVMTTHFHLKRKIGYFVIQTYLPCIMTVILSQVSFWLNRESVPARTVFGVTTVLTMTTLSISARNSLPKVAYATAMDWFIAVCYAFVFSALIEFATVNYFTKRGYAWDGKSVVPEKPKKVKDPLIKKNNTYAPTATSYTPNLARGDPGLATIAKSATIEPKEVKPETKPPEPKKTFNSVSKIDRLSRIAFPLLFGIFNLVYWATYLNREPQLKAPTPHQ

Consider `CCOc1cccc(C2(N3CCN(c4ccccc4)CC3)CCC(C)CC2)c1` (stereo not drawn), for which the outcome in experiment [1] and in experiment [2] was inactive.
For `CC(C)(C)C(O)(CCc1ccc(Cl)cc1)Cn1cncn1` (stereo not drawn), the AC50 in [3] is 25 µM (active); in experiment [5] it was 6.45 µM (active); in experiment [6] it was 16 µM (active). For the same compound, the result in experiment [4] was inactive.
For the compound `O=[N+]([O-])c1ccc(Oc2ccc(Cl)cc2Cl)cc1`, in experiment [7], the compound was classed as inactive.
For `Cc1ccc(N)c(N)c1`, the outcome in experiment [8] was inactive.
On to `O=[N+]([O-])C(Br)(CO)CO`, for which the concentration at half-maximal activity (AC50) in [9] is 16 µM (active).
Regarding `CCCCCOC(=O)c1ccccc1C(=O)OCCCCC`, the result in experiment [3] was inactive.
As for `ClC1=C(Cl)C2(Cl)C3C(Cl)C=CC3C1(Cl)C2(Cl)Cl` (stereo not drawn), the result in [1] was inactive.
For the compound `[Cl-].[Cl-].[Hg+2]`, the AC50 in experiment [9] is 13.6 µM (active); in experiment [7], 27.6 µM (active); in [10] it was 16.8 µM (active).
For the compound `C[C@]12C=CC3=C4CCC(=O)C=C4CC[C@H]3[C@@H]1CC[C@@H]2O`, the AC50 is 20.5 µM (active) in [8]; 40.7 µM (active) in experiment [11]; 0.345 nM (active) and 9.04 nM (active) in experiment [13]. Also, the call in experiment [12] and in experiment [14] was inactive.
On to `CCCCC(CC)COC(=O)c1ccc(C(=O)OCC(CC)CCCC)c(C(=O)OCC(CC)CCCC)c1` (stereo not drawn), for which the outcome in experiment [9] was inactive.
Regarding `Clc1ccc(C(c2ccc(Cl)cc2)C(Cl)Cl)cc1`, the compound was called inactive in experiment [7].
On to `Cc1ccc([N+](=O)[O-])cc1`, for which the AC50 in experiment [7] was 4.96 µM (active).
On to `O=C(Oc1ccc(Br)cc1)N1CCN2CCC1CC2`, for which the outcome in experiment [7], in experiment [8] and in [14] was inactive. Also, the AC50 in experiment [3] was 8.18 µM (active); in experiment [15], 12.5 µM (active).
Take `CCCCCCCCCCCCCN1CC(C)OC(C)C1` (stereo not drawn): the compound was classed as inactive in experiment [3].
Regarding `CCC[CH2][Sn]([Cl])([CH2]CCC)[CH2]CCC`, the result in experiment [1] and in [16] was inactive. For the same compound, the AC50 is 3.98 µM (active) in [9]; 11.6 µM (active) in experiment [10]; 17.7 µM (active) in experiment [3]; 4.03 µM (active) in [4]; 16.2 µM (active) in experiment [6].
Turning to `COP(=S)(OC)SCN1C(=O)c2ccccc2C1=O`, the AC50 in experiment [9] is 31.8 µM (active); in experiment [5], 11.3 µM (active). Also, the result in [3] was inactive.
For `O=C(N[C@H](c1ccccc1)[C@@H]1CN2CCC1CC2)c1c(Cl)ccc(C(F)(F)F)c1Cl`, the AC50 in experiment [9] was 9.3 µM (active); in [3], 0.113 µM (active); in [17], 0.238 µM (active); in [6], 3.07 µM (active). Also, the call in experiment [18], in [19], in experiment [4], in experiment [5] and in experiment [14] was inactive.
For `CCCCCCCCn1sccc1=O`, the concentration at half-maximal activity (AC50) in [10] is 18 µM (active); in experiment [3], 31.5 µM (active); in experiment [19], 1.24 µM (active); in experiment [6], 34.2 µM (active). Further, the compound was classed as inactive in experiment [16].
Regarding `CS(=O)(=O)NC(=O)c1cc(Oc2ccc(C(F)(F)F)cc2Cl)ccc1[N+](=O)[O-]`, the outcome in [1] was inactive.
Turning to `CCOC(=O)[C@]1(c2ccccc2)Oc2ccccc2[C@@H]1N`, the concentration at half-maximal activity (AC50) was 7.52 µM (active) in experiment [9]; 6.77 µM (active) in [10]; 2.3 µM (active) in experiment [3]; 1.08 µM (active) in experiment [17]; 1.44 µM (active) in [4]; 7.25 µM (active) in experiment [6].
Turning to `CC(C)(O)c1cnn2c(-c3ccc(F)c(-c4c(F)cccc4C#N)c3)cnc2n1`, the compound was classed as inactive in experiment [8] and in experiment [17]. Further, in [11], the concentration at half-maximal activity (AC50) was 0.00229 µM (active).
In the case of `c1ccc(NNc2ccccc2)cc1`, the compound was classed as inactive in experiment [16].
For `OCCCBr`, the call in [12] was inactive.
On to `Nc1ccc(Cl)cc1N`, for which the outcome in experiment [13] was inactive.
In the case of `Nc1ccc(N=Nc2ccccc2)cc1`, the compound was called inactive in experiment [4].
For the compound `C1=Cc2cccc3cccc1c23`, the result in [2] was inactive.
For the compound `C[N+](C)(C)CC1CO1` (stereo not drawn), the result in [14] was inactive.

What is called AC50 is the concentration giving half of the maximal activity seen.
